These results are taken from PubChem BioAssay AID2284125 (EPA ToxCast).

The source made the active and inactive calls. The calls were made as follows: active = hit-call score of the fitted dose curve at least 0.9, where 1 is the maximum; inactive = score below 0.9.

Beta-2 adrenergic receptor (Homo sapiens), sequence (P07550 whole entry, looked up): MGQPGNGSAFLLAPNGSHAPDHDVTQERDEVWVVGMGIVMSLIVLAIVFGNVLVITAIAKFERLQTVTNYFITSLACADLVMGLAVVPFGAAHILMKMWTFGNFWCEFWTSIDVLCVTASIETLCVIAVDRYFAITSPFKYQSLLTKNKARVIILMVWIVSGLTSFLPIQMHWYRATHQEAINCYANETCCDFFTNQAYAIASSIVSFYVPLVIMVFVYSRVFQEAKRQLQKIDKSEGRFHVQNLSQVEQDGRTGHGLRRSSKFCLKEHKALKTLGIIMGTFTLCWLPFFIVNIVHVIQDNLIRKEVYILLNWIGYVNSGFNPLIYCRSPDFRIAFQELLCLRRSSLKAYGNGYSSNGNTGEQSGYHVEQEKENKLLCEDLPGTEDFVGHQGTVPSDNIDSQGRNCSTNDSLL

The assay deals with Beta-2 adrenergic receptor (Homo sapiens) (UniProt P07550). The assay can be described thus: ERF_FR_GPCR_hADRB2: Eurofins (ERF) G Protein-Coupled Receptor (GPCR) Radioligand Binding LeadHunter Assay for human Adrenoceptor Receptor beta2 Antagonism, conducted at France lab site. On the procedure:
ERF_FR_GPCR_hADRB2 is a biochemical, single-readout assay that uses extracted gene-proteins in a cell-free assay. Measurements were taken 2 hour after chemical dosing in a 96-well plate. See beta2 Human Adrenoceptor GPCR Binding (Antagonist Radioligand) Assay, Cerep.ERF_FR_GPCR_hADRB2 is an assay component calculated from the ERF_FR_GPCR_hADRB2 assay. It is designed to measure radioligand binding using a type of binding reporter as detected by scintillation counting with radiometry technology.Data from the assay component ERF_FR_GPCR_hADRB2 was analyzed at the assay endpoint, ERF_FR_GPCR_hADRB2, in the positive analysis fitting direction relative to DMSO as the negative control and baseline of activity. Using a type of binding reporter, loss-of-signal activity can be used to understand changes in binding as they relate to gene ADRB2. To generalize the intended target to other relatable targets, this assay endpoint is annotated to the gpcr intended target family, where the subfamily is adrenoceptor.
Human cells are incubated for 60 minutes in room temprature, using [3H](-)CGP 12177 ligand at 0.3 Kd (nM) with ICI 118551 control inhibitor.Test Sample Requirements: Minimum for 1) Screen: 60 ul of 10 mM stock -OR- 1 mg (pre-weighed) for […] uM final testing. 2) Dose Response: 90 ul of 10 mM stock -OR- 1 mg (pre-weighed) for a top concentration at 10 uM.
Regarding `COc1cc(CCC(=O)CC(=O)CCc2ccc(O)c(OC)c2)ccc1O`, the call was inactive.

As for `O=C(/C=C/c1ccc(O)cc1)CC(=O)/C=C/c1ccc(O)cc1`, the AC50 (in general, the midpoint of the concentration-response curve, whichever way the signal moves) is 3.68 µM (active).
